Source: PubChem BioAssay AID1159580 (chemical genetic matrix, 2015)
Screen size: about 5,500 compounds; about 2,000 (36%) were called active. Another 18% or so got no clear call; they are omitted. Cut-off read from the data, not from the text of the source: active = normalized growth mostly below about 0.91 (no sharp cut-off); inconclusive = no clear call, values can overlap the other calls; inactive = mostly above about 0.92. This is one part of the list.

Assay: chemical genetic growth profiling, strain panel (AID 1159580);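 note: tested at 20 µM; growth read once vehicle control cultures reached saturation at 30 °C; 1 = growth at the plate median or of vehicle wells; lower values mean less growth of the strain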
Settings: growth OD

Measured: normalized growth

COC(=O)CCC(C)[C@H]1CCC2C3C(C[C@H](O)[C@@]21C)[C@@]1(C)CC[C@@H](O)C[C@H]1C[C@H]3O (stereo not given in full)
inactive: S. cerevisiae deletion strains, locus YJR075W, strain HOC1, hits give low values 0.986 | S. cerevisiae deletion strains, locus YKL009W, strain mrt4, hits give low values 1.02 | S. cerevisiae deletion strains, locus YKL068W, hits give low values 1 | S. cerevisiae deletion strains, locus YKL085W, strain MDH1 (second series), hits give low values 1.01 | S. cerevisiae deletion strains, locus YKL085W, strain MDH1, hits give low values 1.01 | S. cerevisiae deletion strains, locus YKL160W, strain elf1, hits give low values 1.03 | S. cerevisiae deletion strains, locus YKR001C, strain vps1, hits give low values 1 | S. cerevisiae deletion strains, locus YKR026C, strain gcn3, hits give low values 1.03 | S. cerevisiae deletion strains, locus YKR091W, strain srl3, hits give low values 1.01 | S. cerevisiae deletion strains, locus YLL001W, strain dnm1, hits give low values 1.03 | S. cerevisiae deletion strains, locus YLL026W, hits give low values 1.01 | S. cerevisiae deletion strains, locus YLL041C, strain sdh2, hits give low values 1.01 | S. cerevisiae deletion strains, locus YLR027C, strain aat2, hits give low values 1.01 | S. cerevisiae deletion strains, locus YLR039C, strain RIC1, hits give low values 1.13 | S. cerevisiae deletion strains, locus YLR058C, strain SHM2, hits give low values 1.01 | S. cerevisiae deletion strains, locus YLR102C, strain apc9, hits give low values 1.03 | S. cerevisiae deletion strains, locus YLR113W, strain HOG1, hits give low values 0.975 | S. cerevisiae deletion strains, locus YLR221C, strain rsa3, hits give low values 1.02 | S. cerevisiae deletion strains, locus YLR258W, strain gsy2, hits give low values 1.03 | S. cerevisiae deletion strains, locus YLR262C, strain YPT6 (second series), hits give low values 1.02 | S. cerevisiae deletion strains, locus YLR262C, strain YPT6, hits give low values 1.09 | S. cerevisiae deletion strains, locus YLR268W, strain sec22, hits give low values 1.01 | S. cerevisiae deletion strains, locus YLR320W, strain mms22, hits give low values 1.04 | S. cerevisiae deletion strains, locus YLR330W, strain CHS5, hits give low values 1.01 | S. cerevisiae deletion strains, locus YLR342W, strain FKS1 (second series), hits give low values 1.02 | S. cerevisiae deletion strains, locus YLR342W, strain FKS1, hits give low values 1.01 | S. cerevisiae deletion strains, locus YLR357W, strain rsc2, hits give low values 1.03 | S. cerevisiae deletion strains, locus YLR370C, strain arc18, hits give low values 1.01 | S. cerevisiae deletion strains, locus YLR371W, strain rom2, hits give low values 1.02 | S. cerevisiae deletion strains, locus YLR384C, strain iki3, hits give low values 1 | S. cerevisiae deletion strains, locus YLR418C, strain cdc73, hits give low values 0.932 | S. cerevisiae deletion strains, locus YML016C, strain PPZ1, hits give low values 1.04 | S. cerevisiae deletion strains, locus YML032C, strain rad52, hits give low values 1.01 | S. cerevisiae deletion strains, locus YML120C, strain ndi1, hits give low values 1.02 | S. cerevisiae deletion strains, locus YML124C, strain tub3, hits give low values 1.02 | S. cerevisiae deletion strains, locus YMR058W, strain fet3, hits give low values 1.02 | S. cerevisiae deletion strains, locus YMR078C, strain ctf18, hits give low values 1.04 | S. cerevisiae deletion strains, locus YMR125W, strain sto1, hits give low values 1.03 | S. cerevisiae deletion strains, locus YMR129W, hits give low values 1.01 | S. cerevisiae deletion strains, locus YMR205C, strain PFK2, hits give low values 1.02 | S. cerevisiae deletion strains, locus YMR223W, strain ubp8, hits give low values 0.996 | S. cerevisiae deletion strains, locus YMR231W, strain pep5, hits give low values 1.01 | S. cerevisiae deletion strains, locus YMR263W, strain SAP30, hits give low values 1.01 | S. cerevisiae deletion strains, locus YMR307W, strain GAS1, hits give low values 0.86 | S. cerevisiae deletion strains, locus YNL067W, strain RPL9B, hits give low values 1 | S. cerevisiae deletion strains, locus YNL071W, strain lat1, hits give low values 1.01 | S. cerevisiae deletion strains, locus YNL128W, strain TEP1, hits give low values 1.02 | S. cerevisiae deletion strains, locus YNL153C, strain GIM3, hits give low values 0.988 | S. cerevisiae deletion strains, locus YNL183C, strain NPR1, hits give low values 0.955 | S. cerevisiae deletion strains, locus YNL209W, strain ssb2, hits give low values 1.02 | S. cerevisiae deletion strains, locus YNL233W, strain BNI4, hits give low values 0.957 | S. cerevisiae deletion strains, locus YNL248C, strain rpa49, hits give low values 1.04 | S. cerevisiae deletion strains, locus YNL250W, strain rad50, hits give low values 1.01 | S. cerevisiae deletion strains, locus YNL271C, strain bni1, hits give low values 1.02 | S. cerevisiae deletion strains, locus YNL298W, strain CLA4, hits give low values 0.993 | S. cerevisiae deletion strains, locus YNL307C, strain MCK1, hits give low values 1.03 | S. cerevisiae deletion strains, locus YNL322C, strain KRE1 (second series), hits give low values 1.03 | S. cerevisiae deletion strains, locus YNL322C, strain KRE1, hits give low values 1.02 | S. cerevisiae deletion strains, locus YNR049C, strain mso1, hits give low values 1.01 | S. cerevisiae deletion strains, locus YNR052C, strain pop2, hits give low values 1.01 | S. cerevisiae deletion strains, locus YOL006C, strain TOP1, hits give low values 0.974 | S. cerevisiae deletion strains, locus YOL012C, strain htz1 0.777 | S. cerevisiae deletion strains, locus YOL147C, strain pex11, hits give low values 1.03 | S. cerevisiae deletion strains, locus YOR001W, strain rrp6, hits give low values 0.985 | S. cerevisiae deletion strains, locus YOR061W, strain CKA2, hits give low values 1.04 | S. cerevisiae deletion strains, locus YOR069W, strain VPS5, hits give low values 1.06 | S. cerevisiae deletion strains, locus YOR070C, strain gyp1, hits give low values 0.995 | S. cerevisiae deletion strains, locus YOR080W, strain dia2, hits give low values 1.01 | S. cerevisiae deletion strains, locus YOR083W, strain WHI5, hits give low values 1.03 | S. cerevisiae deletion strains, locus YOR106W, strain vam3, hits give low values 1.01 | S. cerevisiae deletion strains, locus YOR136W, strain idh2, hits give low values 1.02 | S. cerevisiae deletion strains, locus YOR144C, strain elg1, hits give low values 1.02 | S. cerevisiae deletion strains, locus YOR184W, strain ser1, hits give low values 0.986 | S. cerevisiae deletion strains, locus YOR231W, strain MKK1, hits give low values 0.991 | S. cerevisiae deletion strains, locus YOR265W, strain rbl2, hits give low values 1.01 | S. cerevisiae deletion strains, locus YOR270C, strain vph1, hits give low values 0.913 | S. cerevisiae deletion strains, locus YOR290C, strain snf2, hits give low values 0.977 | S. cerevisiae deletion strains, locus YOR316C, strain cot1, hits give low values 1.03 | S. cerevisiae deletion strains, locus YPL051W, strain arl3, hits give low values 1.01 | S. cerevisiae deletion strains, locus YPL078C, strain atp4, hits give low values 1.03 | S. cerevisiae deletion strains, locus YPL106C, strain sse1, hits give low values 1.05 | S. cerevisiae deletion strains, locus YPL240C, strain hsp82, hits give low values 1 | S. cerevisiae deletion strains, locus YPL241C, strain CIN2, hits give low values 1.02 | S. cerevisiae deletion strains, locus YPL256C, strain CLN2, hits give low values 0.981 | S. cerevisiae deletion strains, locus YPR119W, strain clb2, hits give low values 1.03 | S. cerevisiae deletion strains, locus YPR141C, strain kar3, hits give low values 1.03 | S. cerevisiae deletion strains, locus YPR163C, strain tif3, hits give low values 1.03 | S. cerevisiae deletion strains, locus YPR167C, strain met16, hits give low values 1.03 | S. cerevisiae deletion strains, strain wtn01, hits give low values 1.01 | S. cerevisiae strains, strain wild type, hits give low values 1.02
